# Data as given in PubChem BioAssay.
# Molecular target: Left-right determination factor 2 (Homo sapiens) (UniProt O00292)
# Test: LEFTY2 binders on small-molecule microarrays, primary screen, biochemical, small-molecule microarray, 635 nm fluorescence scan (AID 1110)
# Details: LEFTY2 binding, higher = more signal
# Sequence of Left-right determination factor 2 (Homo sapiens) (O00292 whole entry, looked up): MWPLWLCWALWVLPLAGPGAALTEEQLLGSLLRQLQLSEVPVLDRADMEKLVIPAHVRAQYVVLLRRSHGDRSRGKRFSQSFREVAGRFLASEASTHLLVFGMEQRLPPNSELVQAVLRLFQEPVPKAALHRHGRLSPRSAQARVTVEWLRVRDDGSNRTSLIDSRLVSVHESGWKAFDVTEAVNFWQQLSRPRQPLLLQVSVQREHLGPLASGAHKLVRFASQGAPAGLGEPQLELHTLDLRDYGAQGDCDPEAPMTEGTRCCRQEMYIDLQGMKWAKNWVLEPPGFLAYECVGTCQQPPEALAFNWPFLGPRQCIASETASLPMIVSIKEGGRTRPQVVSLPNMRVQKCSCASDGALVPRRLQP
row,SMILES,composite z-score
1,Cc1ccccc1C(O)C1C=CC2C(=O)N(c3ccccc3)C(=O)C2N1Nc1ccc(C(C)C)cc1 (stereo not given),0.262
2,CCS[C@H]1[C@@H](C(=O)O)[C@H](c2ccc(C)cc2)N(S(=O)(=O)c2ccc(C)cc2)[C@@H]1CC,0.0041
3,COc1cc(NN2C(C(O)c3ccco3)C=CC3C(=O)N(c4ccccc4)C(=O)C32)cc(OC)c1OC (stereo not given),-0.198
4,CNS(=O)(=O)c1ccc(C)cc1,0.804
5,O=C1N(Cc2ccccc2)c2ccccc2[C@@H]2OC(c3ccc(OCCCO)cc3)=N[C@]12CCS(=O)(=O)c1ccccc1,0.274
6,COc1cc2c(cc1O)C(C1CC1)N(Cc1sc3ccccc3c1Cl)CC2 (stereo not given),-0.423
7,Oc1ccc2cc[n+](Cc3sc4ccccc4c3Cl)cc2c1,0.0344
8,CC(C)N1C(=O)C[C@@](C(=O)NCC(F)(F)F)(c2ccc([N+](=O)[O-])cc2)[C@H]1c1ccc(CO)cc1,-0.383
9,COCCCNC(=O)[C@@]1(C)c2ccccc2C(=O)N(C(C)C)[C@H]1c1ccc(CO)cc1,0.577
10,COCCOC(=O)N1C(=O)[C@@]2(c3cc(C#CCC(C(=O)OC)C(=O)OC)ccc31)[C@H](c1ccccc1OCCO)N1[C@H](c3ccccc3)[C@H](c3ccccc3)OC(=O)[C@H]1[C@@H]2C(=O)N1CCN(c2ncccn2)CC1,0.755
11,CCOC(=O)[C@H]1C/C=C/C[C@H](C(=O)OCC)C(=O)O[C@H]2[C@@H](OC)O[C@H](CO)[C@@H](OC(=O)c3c(OC)cccc3OC)[C@@H]2OC1=O,0.204
12,C=C(COC)/C(=C/C[C@@H](OC(=O)c1ccncc1)c1ccc(CO)o1)c1cc(C(=O)OC)ccc1OC,1.44
13,CC(C)N1C(=O)c2ccccc2[C@](C)(C(=O)NCCN2CCOCC2)[C@@H]1c1ccc(CO)cc1,-1.03
14,COCCCNC(=O)[C@@H]1c2ccccc2C(=O)N(Cc2ccccc2Cl)[C@H]1c1ccc(CO)cc1,0.67
15,CC(C)NC(=O)[C@@]1(c2ccc([N+](=O)[O-])cc2)CC(=O)N(C2CCCCC2)[C@@H]1c1ccc(CO)cc1I,-0.159
16,C=C(CCCC)/C(=C/C[C@H](OC(C)=O)c1ccccc1OCCO)c1cc(C(=O)OC)ccc1OC,-0.264
17,COCCOC(=O)N1C(=O)[C@@]2(c3cc(C#Cc4ccc(OC)cc4)ccc31)[C@H](c1ccc(O)cc1)N1[C@H](c3ccccc3)[C@H](c3ccccc3)OC(=O)[C@H]1[C@@H]2C(=O)N1CCc2cc(OC)c(OC)cc2C1,0.471
18,O=C1C2C=CC(C(O)Cc3ccccc3)N(n3cnnc3)C2C(=O)N1Cc1ccccc1 (stereo not given),-0.262
19,C=CC[C@]1(C(=O)NCc2ccccc2)N=C(c2ccc(OCCCO)cc2)O[C@H]1c1ccccc1N=[N+]=[N-],0.201
20,CCOC(=O)C[C@H]1[C@H](OC(=O)c2ccc(C(=O)c3ccccc3)cc2)[C@@H](NC(=O)c2ccc3ccccc3n2)c2cc(OCCCO)ccc2N1C(=O)c1ccccc1,-0.538
21,CN(C)C(=O)[C@@]1(CCS(=O)(=O)c2ccccc2)COC(c2ccc(OCCCO)cc2)=N1,0.149
22,COc1ccccc1CN1C(=O)c2ccccc2[C@@H](C(=O)NC2CC2)[C@@H]1c1ccc(CO)cc1,0.57
23,COC(=O)[C@H](Cc1ccccc1)N[C@@H](/C=C/C1CC1)[C@H](O)Cc1ccccc1,-0.517
24,O=C1C2C=CC(C(O)c3cccc4ccccc34)N(Nc3ccccc3F)C2C(=O)N1c1ccccc1 (stereo not given),0.264
25,O=C(CS)NCCCCCCNC(=O)[C@@H]1C[C@@H]2C(=O)N[C@@H](Cc3ccccc3)C(=O)N2[C@@H]1c1cccc(OCCO)c1,0.934
26,NC(=O)NCC#Cc1ccc2c(c1)[C@]1(C(=O)N2)[C@H](C(N)=O)[C@H]2C(=O)O[C@H](c3ccccc3)[C@H](c3ccccc3)N2[C@@H]1c1ccc(O)cc1,-1.13
27,CCCC[C@@H]1C[C@H]1[C@@H](NC(=O)c1cccs1)c1ccc(-c2ccccc2)cc1,-0.0554
28,C=CCOC(=O)[C@H]1[C@@H]2C(=O)O[C@@H](c3ccccc3)[C@@H](c3ccccc3)N2[C@@H](c2ccc(OCCOC(=O)[C@@H]3C[C@@H]4C(=O)N[C@@H](CCCCNC(C)=O)C(=O)N4[C@@H]3c3ccc(O)cc3)cc2)[C@]12C(=O)Nc1ccccc12,0.515
29,CCCCCCc1nc(-c2ccc(OC)nc2)cc2c1[Si](C(C)C)(C(C)C)O[C@H]2c1ccccc1,0.28
30,CC(C)C(CO)N1C(=O)[C@@H]2C3C(=O)OCCC/C=C\[C@H]3OC23C=CCN(CCN2CCOCC2)C(=O)[C@@H]13 (stereo not given in full),0.0228
